Values joined by “and” are separate entries in the source; they are usually repeats but may differ in a detail not shown here. Equal values may be shown once. Some structures have more than one record in an assay (separate samples or runs), and their calls can disagree. Active and inactive are the calls of the source. A call without a number means that no potency is given here. Unless noted, calls come from the whole dose curve; as a rule, active = well fitted curve in the direction sought with a large enough effect in the repeat runs; inconclusive = weak or mixed curves; inactive = no such curve, though single readings can be large; an effect the other way counts as inactive or inconclusive.
Key:
[1] = qHTS assay to identify small molecule antagonists of the thyroid receptor (TR) signaling pathway - cell viability counter screen (AID 743064); note: nearly all actives have a fitted effect of over 50% in size
Method in brief: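 Compounds were tested on GH3.TRE-Luc cells in the presence of T3 at 1 nM final. Following 23.5 h at 37 °C, cell viability was quantified by CellTiter-Fluor.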

[2] = tested on: thyroid hormone receptor (rat, GH3 cells); assay: qHTS assay to identify small molecule agonists of the thyroid receptor (TR) signaling pathway (AID 743066; calls by dose curve)
[3] = target: Estrogen receptor (Homo sapiens) (UniProt P03372); assay: qHTS assay to identify small molecule antagonists of the estrogen receptor alpha (ER-alpha) signaling pathway (AID 743069; active = well fitted curve in the direction sought with a large enough effect in the signal ratio in the repeat runs, not every such curve was filed as active; inconclusive = weak or mixed curves, or effect the other way; inactive = no such curve, though single readings can be large or run the other way; the % refers to the signal ratio; note: potency is the fitted concentration of half-maximal effect)
Method in brief: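 A 17beta-estradiol challenge was applied right after compound transfer to ER-alpha-UAS-bla HEK293 cells previously kept in charcoal-stripped serum. Plates stood 18 hr at 37C and 5% CO2; fluorescence was read following 2 hr FRET substrate loading at room temperature.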

[4] = qHTS assay to identify small molecule antagonists of the estrogen receptor alpha (ER-alpha) signaling pathway - cell viability counter screen (AID 743074; calls by dose curve;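 note: HEK293 cells carrying ER-alpha-UAS-bla reporter stimulated with 17beta-estradiol; nearly all actives have a fitted effect of over 45% in size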)
[5] = target: Estrogen receptor (Homo sapiens) (UniProt P03372); assay: qHTS assay to identify small molecule agonists of the estrogen receptor alpha (ER-alpha) signaling pathway (AID 743075; calls by dose curve;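 note: HEK293 GripTite cells with ER-alpha and UAS-driven beta-lactamase reporter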; note: potency is the fitted concentration of half-maximal effect)
[6] = target: Estrogen receptor (Homo sapiens) (UniProt P03372); assay: qHTS assay to identify small molecule agonists of the estrogen receptor alpha (ER-alpha) signaling pathway using the BG1 cell line (AID 743079); settings: BG1Luc4E2 cells, ERE-luciferase agonist, 22 h; note: nearly all actives have a fitted effect of over 20% in size; note: potency is the fitted concentration of half-maximal effect
[7] = qHTS assay to identify small molecule antagonists of the estrogen receptor alpha (ER-alpha) signaling pathway using the BG1 cell line (AID 743080; calls by dose curve;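 note: BG1 cells stimulated with 17beta-estradiol alongside compound; nearly all actives have a fitted effect of over 25% in size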)
Method in brief: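 Endogenous full-length ER-alpha in BG1-Luc-4E2 cells drives a stably integrated 4×ERE luciferase gene; compounds were tested against 17beta-estradiol over 21.5 h, with luminescence and multiplexed viability fluorescence recorded.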

[8] = qHTS assay to identify small molecule antagonists of the estrogen receptor alpha (ER-alpha) signaling pathway using the BG1 cell line - cell viability counter screen (AID 743081);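 note: compound given together with 17beta-estradiol as the ER stimulus; nearly all actives have a fitted effect of over 45% in size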
Aromatase (Homo sapiens) = Aromatase (Homo sapiens) (UniProt P11511); assay: qHTS assay to identify aromatase inhibitors (AID 743083); note: nearly all actives have a fitted effect of over 55% in size
[9] = qHTS assay to identify aromatase inhibitors - cell viability counter screen (AID 743084);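 note: cells stimulated with testosterone during compound exposure; nearly all actives have a fitted effect of over 55% in size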
[10] = target: Aryl hydrocarbon receptor (Homo sapiens) (UniProt P35869); assay: qHTS assay to identify small molecule that activate the aryl hydrocarbon receptor (AhR) signaling pathway (AID 743085); note: nearly all actives have a fitted effect of over 15% in size; note: potency is the fitted concentration of half-maximal effect;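 for activation: HG2L7.5c1 human HepG2 liver cells with stably integrated DRE-driven firefly reporter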
Method in brief: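 24 h compound exposure, 37C, HepG2-derived HG2L7.5c1 cells with DRE-responsive luciferase. Readouts: fluorescence viability, then luminescence at room temperature after 30 min.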

[11] = qHTS assay to identify small molecule that activate the aryl hydrocarbon receptor (AhR) signaling pathway - cell viability counter screen (AID 743086);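 note: HepG2 liver cells carrying the AhR DRE luciferase reporter; nearly all actives have a fitted effect of over 45% in size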
Method in brief: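 HepG2-AhR-luc (HG2L7.5c1) cells, 4000/well, were preincubated 5 h at 37C, exposed to compound in qHTS format for 24 hr at 37C, then given CellTiter-Fluor for 30 min; viability was read as fluorescence in the reporter wells.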

[12] = target: Peroxisome proliferator-activated receptor gamma (Homo sapiens) (UniProt P37231); assay: qHTS assay to identify small molecule agonists of the peroxisome proliferator-activated receptor gamma (PPARg) signaling pathway (AID 743094; active = well fitted activation curve with a large enough effect in the signal ratio in the repeat runs, not every such curve was filed as active; inconclusive = weak or mixed curves, or effect the other way; inactive = no such curve, though single readings can be large or run the other way; the % refers to the signal ratio)
Method in brief: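 Agonist activity was taken from a beta-lactamase reporter (FRET substrate, 1 h at room temperature) in HEK293H cells carrying a PPARg UAS-bla construct. Compounds in DMSO were incubated 17 h at 37C after a 5 h cell pre-incubation.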

[13] = target: Peroxisome proliferator-activated receptor gamma (Homo sapiens) (UniProt P37231); assay: qHTS assay to identify small molecule antagonists of the peroxisome proliferator-activated receptor gamma (PPARg) signaling pathway (AID 743191; calls by dose curve; note: nearly all actives have a fitted effect of over 30% in size)
Method in brief: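 GeneBLAzer PPARg UAS-bla HEK293H cells carrying a UAS-driven beta-lactamase reporter were plated at 3000 cells/well, preincubated 5 h at 37C, then given compound for 17 h at 37C; LiveBLAzer B/G FRET substrate was read after 1 h at room temperature.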

[14] = qHTS assay to identify small molecule antagonists of the peroxisome proliferator-activated receptor gamma (PPARg) signaling pathway - cell viability counter screen (AID 743194); settings: Potency: co-treated with 50 nM rosiglitazone; note: nearly all actives have a fitted effect of over 55% in size
Method in brief: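 PPARg-UAS-bla HEK293H cells were plated, rested 5 h at 37 C, then treated with compounds plus rosiglitazone (50 nM final) for 17 h at 37 C; viability was then read by CellTiter-Glo luminescence after 30 min at room temperature.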

[15] = qHTS assay for small molecule agonists of the antioxidant response element (ARE) signaling pathway (AID 743202; active = well fitted activation curve with a large enough effect in the signal ratio in the repeat runs, not every such curve was filed as active; inconclusive = weak or mixed curves, or effect the other way; inactive = no such curve, though single readings can be large or run the other way; the % refers to the signal ratio)
Method in brief: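 Following a 16 h, 37 C exposure of reporter HepG2 cells (ARE-driven beta-lactamase, 2,000 cells/well) to compounds, FRET substrate was applied for 2 h at room temperature and fluorescence intensity recorded.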

[16] = qHTS assay for small molecule agonists of the antioxidant response element (ARE) signaling pathway - cell viability counter screen (AID 743203; calls by dose curve; note: nearly all actives have a fitted effect of over 55% in size)
Method in brief: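 Viability counter screen: CellTiter-Glo luminescence, read after 30 min at room temperature, in ARE-bla HepG2 wells. Compound exposure lasted 16 h at 37C/5% CO2, following a 5 h pre-incubation of the cells after plating.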

[17] = qHTS assay for small molecule activators of the heat shock response signaling pathway - cell viability counter screen (AID 743209); note: nearly all actives have a fitted effect of over 50% in size; note: potency is the fitted concentration of half-maximal effect
Method in brief: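 Cytotoxicity counter screen run in the same wells as the heat-shock bla reporter assay: HeLa HSE-bla cells, 5 h compound exposure at 37 C, viability read by CellTiter-Glo luminescence.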

[18] = qHTS assay for small molecule activators of the heat shock response signaling pathway (AID 743210; active = well fitted activation curve with a large enough effect in the signal ratio in the repeat runs, with a control signal flat, not every such curve was filed as active; inconclusive = weak or mixed curves; the % refers to the signal ratio)
Method in brief: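 Heat shock element–beta-lactamase HeLa reporter cells; qHTS with compounds for 5 h at 37 C; detection by FRET substrate fluorescence after 2.5 h at RT.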

[19] = qHTS assay to identify small molecule antagonists of the thyroid receptor (TR) signaling pathway (AID 743065); note: nearly all actives have a fitted effect of over 55% in size; note: potency is the fitted concentration of half-maximal effect
Method in brief: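 GH3.TRE-Luc rat pituitary cells carrying two TR response elements driving luciferase were plated for 4 h, given compound plus 1 nM T3 (final), and incubated 23.5 h at 37 C. ONE-Glo luminescence measured reporter inhibition; CellTiter-Fluor fluorescence tracked cytotoxicity.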

Aryl hydrocarbon receptor (Homo sapiens), sequence (P35869 whole entry, looked up): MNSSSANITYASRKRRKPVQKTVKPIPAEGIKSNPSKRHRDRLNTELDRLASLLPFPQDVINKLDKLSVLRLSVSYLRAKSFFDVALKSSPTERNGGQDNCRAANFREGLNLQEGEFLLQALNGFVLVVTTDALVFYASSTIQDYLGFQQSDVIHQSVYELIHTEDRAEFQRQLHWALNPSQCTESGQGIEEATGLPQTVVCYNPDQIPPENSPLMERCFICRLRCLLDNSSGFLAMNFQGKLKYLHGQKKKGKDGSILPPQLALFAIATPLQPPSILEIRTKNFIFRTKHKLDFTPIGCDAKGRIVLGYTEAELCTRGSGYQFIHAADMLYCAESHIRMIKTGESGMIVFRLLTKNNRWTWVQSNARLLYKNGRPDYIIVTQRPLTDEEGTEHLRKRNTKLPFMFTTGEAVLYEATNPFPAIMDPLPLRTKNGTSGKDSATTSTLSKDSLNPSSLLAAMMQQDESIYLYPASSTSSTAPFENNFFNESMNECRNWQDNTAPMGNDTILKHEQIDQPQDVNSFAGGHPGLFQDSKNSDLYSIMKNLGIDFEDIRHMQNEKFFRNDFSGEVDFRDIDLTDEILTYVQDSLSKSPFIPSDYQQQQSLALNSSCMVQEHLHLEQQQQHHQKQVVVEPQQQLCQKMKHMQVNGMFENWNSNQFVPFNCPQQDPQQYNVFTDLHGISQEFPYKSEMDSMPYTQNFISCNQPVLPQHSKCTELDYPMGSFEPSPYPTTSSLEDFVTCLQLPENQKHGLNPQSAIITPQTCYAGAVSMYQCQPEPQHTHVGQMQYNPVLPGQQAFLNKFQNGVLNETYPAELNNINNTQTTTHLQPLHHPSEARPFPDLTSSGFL
Peroxisome proliferator-activated receptor gamma (Homo sapiens), sequence (P37231 whole entry, looked up): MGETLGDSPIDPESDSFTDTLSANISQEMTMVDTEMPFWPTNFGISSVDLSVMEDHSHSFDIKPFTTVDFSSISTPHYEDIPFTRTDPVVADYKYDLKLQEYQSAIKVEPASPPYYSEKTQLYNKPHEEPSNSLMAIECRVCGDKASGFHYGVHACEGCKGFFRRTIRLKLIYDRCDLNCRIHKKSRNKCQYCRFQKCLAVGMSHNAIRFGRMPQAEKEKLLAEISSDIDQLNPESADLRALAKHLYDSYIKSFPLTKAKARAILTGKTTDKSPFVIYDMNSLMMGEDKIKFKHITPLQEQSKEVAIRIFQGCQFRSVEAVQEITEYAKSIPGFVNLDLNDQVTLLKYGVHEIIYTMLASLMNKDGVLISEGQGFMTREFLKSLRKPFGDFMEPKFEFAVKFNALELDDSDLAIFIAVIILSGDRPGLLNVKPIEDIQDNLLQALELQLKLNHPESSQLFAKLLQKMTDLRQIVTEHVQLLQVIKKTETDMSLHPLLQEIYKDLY
Estrogen receptor (Homo sapiens), sequence (P03372 whole entry, looked up): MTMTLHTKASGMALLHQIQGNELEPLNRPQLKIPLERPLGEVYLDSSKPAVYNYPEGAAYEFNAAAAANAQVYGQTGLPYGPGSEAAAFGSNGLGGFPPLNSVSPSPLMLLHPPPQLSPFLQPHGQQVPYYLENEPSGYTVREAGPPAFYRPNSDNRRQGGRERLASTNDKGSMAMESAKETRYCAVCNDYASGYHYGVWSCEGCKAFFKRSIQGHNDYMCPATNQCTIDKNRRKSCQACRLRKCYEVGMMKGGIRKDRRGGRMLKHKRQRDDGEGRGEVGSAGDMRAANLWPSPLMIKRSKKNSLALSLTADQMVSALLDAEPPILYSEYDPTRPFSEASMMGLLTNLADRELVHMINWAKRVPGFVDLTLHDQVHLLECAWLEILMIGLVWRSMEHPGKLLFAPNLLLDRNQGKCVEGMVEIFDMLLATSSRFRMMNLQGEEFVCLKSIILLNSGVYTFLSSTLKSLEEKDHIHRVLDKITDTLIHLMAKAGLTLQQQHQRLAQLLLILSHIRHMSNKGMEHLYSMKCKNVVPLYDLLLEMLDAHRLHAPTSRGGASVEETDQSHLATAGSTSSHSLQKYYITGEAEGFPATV
Aromatase (Homo sapiens), sequence (P11511 whole entry, looked up): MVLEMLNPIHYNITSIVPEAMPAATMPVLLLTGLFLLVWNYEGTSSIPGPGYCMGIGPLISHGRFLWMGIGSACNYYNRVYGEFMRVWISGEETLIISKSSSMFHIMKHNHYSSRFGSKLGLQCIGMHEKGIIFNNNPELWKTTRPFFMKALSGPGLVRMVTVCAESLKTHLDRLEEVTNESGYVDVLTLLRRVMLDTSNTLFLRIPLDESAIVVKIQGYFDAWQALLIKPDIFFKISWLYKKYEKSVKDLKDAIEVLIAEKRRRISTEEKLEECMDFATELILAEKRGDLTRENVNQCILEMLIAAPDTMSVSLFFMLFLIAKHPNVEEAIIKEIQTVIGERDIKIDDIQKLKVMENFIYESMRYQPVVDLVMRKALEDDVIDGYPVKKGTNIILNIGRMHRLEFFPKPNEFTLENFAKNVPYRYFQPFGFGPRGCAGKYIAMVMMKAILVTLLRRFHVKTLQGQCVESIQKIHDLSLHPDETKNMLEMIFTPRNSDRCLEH

COc1cc(OC)nc(NC(=O)NS(=O)(=O)c2ncccc2C(=O)N(C)C)n1
Potency [1]: inactive | Potency [2]: inactive | Potency [3]: inactive | outcome [4]: inactive | Potency [5]: inactive | activation ([6]; at 70.3 µM (top of the series)): 9.83% (inactive) | Potency [7]: inactive | Potency [8]: inactive | Potency (Aromatase (Homo sapiens)): inactive | Potency [9]: inactive | Potency [10]: inactive | outcome [11]: inactive | outcome [12]: inactive | Potency [13]: inactive | Potency [14]: inactive | Potency [15]: inactive | Potency [16]: inactive | Potency [17]: inactive | outcome [18]: inactive

Nc1cc2c3c(c1)C(c1ccccc1)=N[C@@H](NC(=O)c1cccnc1)C(=O)N3CC2
Potency [1]: inactive | Potency [2]: inactive | Potency [3]: inactive | outcome [4]: inactive | Potency [5]: inactive | activation ([6]; at 70.3 µM (top of the series)): -22.1% (inactive) | Potency [8]: inactive | Potency (Aromatase (Homo sapiens)): inactive | Potency [9]: inactive | Potency [10]: inactive | outcome [11]: inactive | Potency [13]: inactive | Potency [14]: inactive | Potency [15]: inactive | Potency [16]: inactive | Potency [17]: inactive

CCOP(=S)(OCC)Oc1nc(Cl)n(C(C)C)n1
Potency [1]: inactive | Potency [2]: inactive | Potency [3]: inactive | outcome [4]: inactive | Potency [5]: inactive | activation ([6]; at 70.3 µM (top of the series)): 5.59% (inactive) | Potency [7]: inactive | Potency [8]: inactive | Potency (Aromatase (Homo sapiens)): inactive | Potency [9]: inactive | Potency [10]: 10.9 µM (active) | outcome [11]: inactive | outcome [12]: inactive | Potency [13]: inactive | Potency [14]: inactive | Potency [15]: inactive | Potency [16]: inactive | Potency [17]: inactive | outcome [18]: inactive

CCN(CC)C(=O)[C@@H]1C=C2c3cccc4[nH]cc(c34)C[C@H]2N(C)C1
Potency [1]: inactive | Potency [2]: inactive | outcome [4]: inactive | Potency [5]: inactive and 8.49 µM [inconclusive] (active) | Potency [6]: 944 nM (active) | activation ([6]; at 260 µM (top of the series)): -12% (inactive) | Potency [7]: inactive | Potency (Aromatase (Homo sapiens)): inactive | Potency [9]: inactive | outcome [11]: inactive | outcome [12]: inactive | Potency [14]: inactive | Potency [16]: inactive | Potency [17]: inactive | outcome [18]: inactive

CCOC(=O)/C=C(C)/C=C/C[C@@H](C)CCCC(C)C
Potency [1]: inactive | Potency [19]: inactive | Potency [3]: inactive and 24.5 µM [inhibitor] (active) | outcome [4]: inactive | Potency [5]: inactive | activation ([6]; at 70.3 µM (top of the series)): 19.2% (inactive) and -9.9% (inactive) | Potency [7]: inactive | Potency [8]: inactive | Potency (Aromatase (Homo sapiens)): inactive | Potency [9]: inactive | outcome [11]: inactive | outcome [12]: inactive | Potency [17]: 38.9 µM (active)

CC(C)CC#N
Potency [1]: inactive | Potency [3]: inactive | outcome [4]: inactive | Potency [5]: inactive | activation ([6]; at 95 µM (top of the series)): 6.55% (inactive) | Potency [8]: inactive | Potency (Aromatase (Homo sapiens)): inactive | Potency [9]: inactive | Potency [10]: inactive | outcome [11]: inactive | Potency [13]: inactive | Potency [15]: inactive | Potency [16]: inactive | Potency [17]: inactive | outcome [18]: inactive

c1cc[c]([Hg][c]2ccccc2)cc1
Potency [19]: 3.06 µM (active) | Potency [2]: inactive | Potency [3]: inactive | outcome [4]: inactive | Potency [5]: inactive | Potency [8]: inactive | Potency (Aromatase (Homo sapiens)): inactive | Potency [9]: inactive | outcome [11]: inactive | Potency [17]: inactive | outcome [18]: inactive

O=C(Nc1ccccc1)N(Cc1ccc(Cl)cc1)C1CCCC1
Potency [19]: 21.7 µM (active) | Potency [2]: inactive | outcome [4]: inactive | Potency [8]: inactive | Potency (Aromatase (Homo sapiens)): inactive | Potency [9]: inactive | Potency [10]: 54.5 µM (active) | Potency [17]: inactive | outcome [18]: inactive

CCNc1nc(NC(C)C)nc(OC)n1
Potency [1]: inactive | Potency [2]: inactive | outcome [4]: inactive | Potency [8]: inactive | Potency (Aromatase (Homo sapiens)): inactive | outcome [11]: inactive | outcome [12]: inactive | Potency [14]: inactive | Potency [15]: inactive | Potency [16]: inactive | Potency [17]: inactive | outcome [18]: inactive
